From PubChem BioAssay (Tox21)
Results filed as inconclusive are left out. Where a call stands in place of a potency, no number is given. Calls of active or inactive are those of the source. Calls follow the shape of the full dose curve.

Target: Beta-2 adrenergic receptor (Homo sapiens) (UniProt P07550)
Test: Adrenergic beta2 receptor (ADRB2) small molecule agonists, cell-based qHTS assay (AID 1963593);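 also: CHO cells stably overexpressing human ADRB2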
Settings: CHO-ADRB2 cells, cAMP HTRF, 30 min; series mostly up to 42.5 µM
Method in brief: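 CHO cells stably over-expressing ADRB2 were plated overnight at 37C, then dosed with compounds plus a stimulation mix containing 100uM IBMX and 25uM Ro-20-1724 for 0.5hr at room temperature. cAMP was measured by HTRF competition, 1hr.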

Chain of Beta-2 adrenergic receptor (Homo sapiens) (P07550 whole entry, looked up): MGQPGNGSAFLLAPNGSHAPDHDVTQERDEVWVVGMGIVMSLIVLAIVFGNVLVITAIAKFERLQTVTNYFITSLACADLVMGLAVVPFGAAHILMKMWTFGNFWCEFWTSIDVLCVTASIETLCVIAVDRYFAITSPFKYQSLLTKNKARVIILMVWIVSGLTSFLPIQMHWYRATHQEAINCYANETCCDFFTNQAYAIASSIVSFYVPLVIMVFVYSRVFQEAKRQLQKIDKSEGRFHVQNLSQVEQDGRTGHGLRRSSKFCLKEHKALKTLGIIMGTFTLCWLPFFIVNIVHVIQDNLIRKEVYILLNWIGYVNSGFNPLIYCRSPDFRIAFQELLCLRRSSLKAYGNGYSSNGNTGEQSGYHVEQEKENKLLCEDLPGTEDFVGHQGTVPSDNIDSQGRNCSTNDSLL

SMILES	Potency
O=C1c2cccc(O)c2C(=O)c2c(O)cc(CO)cc21	inactive
CC(C)=CCC1=C(O)c2ccccc2C(=O)C1=O	inactive
CC(C)c1ccc2oc3nc(N)c(C(=O)O)cc3c(=O)c2c1	inactive
CCCCCCCC(=O)Oc1c(Br)cc(C#N)cc1Br	inactive
O=C(NCC1CN(c2ccc(N3CCOCC3=O)cc2)C(=O)O1)c1ccc(Cl)s1 (stereo not drawn)	inactive
c1ccc(SSc2ccccc2)cc1	inactive
C=CN1CCCCCC1=O	inactive
COc1ccc(-n2nc(C(F)F)cc2-c2ccc(S(C)=O)cc2)cc1 (stereo not drawn)	inactive
Cc1nc(C2CCCCC2)c(-c2ccc(S(N)(=O)=O)c(F)c2)o1	inactive
CCCCC1CCCCC(=O)O1 (stereo not drawn)	inactive
O=C(OCCCCCOC(=O)c1ccccc1)c1ccccc1	inactive
COC[C@H](c1ccc(C(F)(F)F)cc1)N1CCN(C2(C)CCN(C(=O)c3c(C)ncnc3C)CC2)C[C@H]1C	inactive
CCCCN(CCCC)C(=O)N(CCCC)CCCC	inactive
CCCCC(=O)O[C@]1(C(=O)CO)CC[C@H]2[C@@H]3CCC4=CC(=O)CC[C@]4(C)[C@H]3[C@@H](O)C[C@@]21C	inactive
CCOc1ccccc1O	inactive
CCCn1cnc2c1c(=O)n(CCCCC(C)=O)c(=O)n2C	inactive
Cc1ccc(S)cc1	inactive
CCC(CO)(CO)[N+](=O)[O-]	inactive
CO[C@@H]1COCC[C@@H]1N[C@@H]1CC[C@@](C(=O)N2CCc3ncc(C(F)(F)F)cc3C2)(C(C)C)C1	inactive
CCCCCCC	inactive
O=C(Cn1ccnc1[N+](=O)[O-])NCCO	inactive
CCCCCCCCCCOCC(O)CN (stereo not drawn)	inactive
O=C1CCCCCCCCCCOCCCCO1	inactive
CCC(C)CCCC(C)(C)O (stereo not drawn)	inactive

SMILES	Potency
O=C(O)Cc1c(Cl)ccc(Cl)c1Cl	inactive
CC1CCc2cc(F)cc3c(=O)c(C(=O)O)cn1c23 (stereo not drawn)	inactive
CCCCC(CC)COC(=O)CCCCCCCCC(=O)OCC(CC)CCCC (stereo not drawn)	inactive
CCN(CC)CCOc1ccc(Cc2ccccc2)cc1	inactive
O=C(CCN1CCC(c2ccccc2)C1)c1ccc2c(c1)OCCO2 (stereo not drawn)	inactive
CS(=O)(=O)c1ccc([C@@H](C[C@H]2CCC(=O)C2)C(=O)Nc2cnccn2)cc1Cl	inactive
Cc1c(F)cc2c(=O)c(C(=O)O)cn3c2c1CCC3C (stereo not drawn)	inactive
Cc1cc(CC(=O)O)c(C)n1-c1ccc(Cl)cc1	inactive
CCOC(=O)COc1cc(-n2ncc(C(F)(F)F)c(C)c2=O)c(F)cc1Cl	inactive
CCC1C(=O)OCC1Cc1cncn1C (stereo not drawn)	inactive
Cc1cc(C(=O)O)ccc1[N+](=O)[O-]	inactive
O=C(O)CCSCCC(=O)O	inactive
Cc1c(C)n(CCN(C)C)c2ccc(C(=O)OCCN(C)C)cc12	inactive
CC(=O)[C@H]1CC[C@H]2[C@@H]3C=CC4=CC(=O)CC[C@@]4(C)[C@@H]3CC[C@]12C	inactive
CCCCOC(=O)C(C)Oc1ccc(Oc2ccc(C(F)(F)F)cn2)cc1 (stereo not drawn)	inactive
CCCCOCCOC(=O)COc1ccc(Cl)cc1Cl	inactive
C[C@H](CN1CCCC1)C(=O)c1ccc(C(F)(F)F)cc1	inactive
CNC(=O)c1ccccc1Sc1ccc2c(/C=C/c3ccccn3)n[nH]c2c1	inactive
CC(C)Cc1ccc(C(C)C(=O)OCc2ccccn2)cc1 (stereo not drawn)	inactive
CCCN(CCC)CCc1cccc2c1CC(=O)N2	inactive
O=C(Nc1ccc2c(O)c(N=Nc3ccc(N=Nc4ccc(S(=O)(=O)O)cc4)cc3)c(S(=O)(=O)O)cc2c1)c1ccccc1	inactive
CC(C)=CCOC(=O)c1ccccc1	inactive
CCCCc1ccc2c(n1)[C@@H](c1ccc(OC)cc1C[C@H](C)C(=O)O)[C@H](C(=O)O)[C@H]2c1ccc2c(c1)OCO2	inactive
Clc1cc(Cl)cc(Cl)c1	inactive
